Measured values published in paper PMC7819943, “Rice protein-binding microarrays: a tool to detect cis-acting elements near promoter regions in rice”.
Whole data set: some 39,000 sequences, median “fluorescence intensity (a.u.)” near 4,300, cut for the highest 2% near 39,000. Only a selection was taken, and the highest values are over-represented in it overall.

Each sequence was assayed against T1, OsSMF1 (Oryza sativa, UniProt Q6ZLB0 1-436) (assay: protein-binding microarray (RPBM); PBS, 2% BSA, 51.3 ng/ul salmon testes DNA, 50 uM zinc acetate, 200 nM TF, 25 C, 1 h; high values mean tight binding). Conditions: protein: recombinant; tags: N-terminal polyhistidine and DsRed monomer fusion (pET32a); chain copies: 2; label: CyDye5-dUTP incorporated in the synthesized complementary strand; 3' TTTTT single-stranded linker to array surface; dsDNA, one strand shown.
T1 sequence: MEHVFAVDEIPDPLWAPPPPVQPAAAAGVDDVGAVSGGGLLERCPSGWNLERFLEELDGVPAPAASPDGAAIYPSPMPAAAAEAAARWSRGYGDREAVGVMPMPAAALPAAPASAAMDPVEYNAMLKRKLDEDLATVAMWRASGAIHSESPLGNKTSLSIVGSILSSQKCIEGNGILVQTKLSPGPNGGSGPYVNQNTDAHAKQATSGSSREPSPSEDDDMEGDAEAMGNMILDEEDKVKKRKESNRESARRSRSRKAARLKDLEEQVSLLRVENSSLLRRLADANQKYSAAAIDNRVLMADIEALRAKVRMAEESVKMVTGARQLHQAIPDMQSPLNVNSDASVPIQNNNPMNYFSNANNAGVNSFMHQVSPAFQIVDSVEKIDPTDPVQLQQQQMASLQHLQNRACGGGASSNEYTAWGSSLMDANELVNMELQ
Procedure, shortened: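 An Axon 4000B scanner gave the binding signal as per-feature fluorescence intensity in arbitrary units. This followed washing of a custom Agilent array that had been incubated for 1 h at 25 °C with 200 nM protein in PBS, 2% BSA, salmon testes DNA and 50 µM zinc acetate. The proteins were transcription factors fused at the N-terminus to polyhistidine and DsRed, expressed in E. coli BL21-CodonPlus and purified on Ni–NTA.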

Compared with “GCAGCATAGTTAGCTTTATATCTGTTTTACGTCATCACCACGGAGTCACCTAGTGCAG”, “CCGTATACATAGCTAGCTGTCTGTGATGCATGCATGGTCACGGAGTCACCTAGTGCAG” is higher in binding signal: 6330 fluorescence intensity (a.u.) for the first, 44200 fluorescence intensity (a.u.) for the second.

First: AAAGTCATGTCATCACGTATATATCACGTATACATATATACGGAGTCACCTAGTGCAG
Second: ATTCTGTCTCCTTTGCCTGTCGTCACGCTGTCATCACGCTCGGAGTCACCTAGTGCAG
The binding signal of the first is lower: 4080 fluorescence intensity (a.u.) for the first, 4480 fluorescence intensity (a.u.) for the second.

Going from “ATATACATATACATATATATACACACACACGTATACATAGCGGAGTCACCTAGTGCAG” to “TATATATGGCCTTTGGTCTGCATAGCTGTCCACGTCATCACGGAGTCACCTAGTGCAG”, the binding signal rises from 4840 fluorescence intensity (a.u.) to 42200 fluorescence intensity (a.u.).

Going from “TTCTATTTTCGCATGTGGCATTTGTGGCTGCTTGCTAGACCGGAGTCACCTAGTGCAG” to “CAATATGACATTGTATATGTGAATTGAGTGTAACTTGGTTCGGAGTCACCTAGTGCAG”, the binding signal falls from 3690 fluorescence intensity (a.u.) to 3290 fluorescence intensity (a.u.).

First: TACGCCGTTACGTGGTATGGTGTTGTGCCATTTCAGTCGGCGGAGTCACCTAGTGCAG
Second: AGAAAATGTGGAATGACGCAAATGCCCTTCTGCCTCCTCGCGGAGTCACCTAGTGCAG
The binding signal of the first is lower: 3500 fluorescence intensity (a.u.) for the first, 5440 fluorescence intensity (a.u.) for the second.

Compared with “GATTGCAGCCGCCGCCTGCGTCGGTCCAGTCACCATTGGCCGGAGTCACCTAGTGCAG”, “ACTAAATCCTCAACCACCTCATATGTTTATGTACCATCGACGGAGTCACCTAGTGCAG” is lower in binding signal: 6870 fluorescence intensity (a.u.) for the first, 3510 fluorescence intensity (a.u.) for the second.

Going from “GCGCAAGTTCTCCACAAGCCACCTCGATCGATCTCCATTGCGGAGTCACCTAGTGCAG” to “GTCAGTCACCGCCCTGTGGGGCCCACCCACCCGCGCCGTCCGGAGTCACCTAGTGCAG”, the binding signal rises from 3420 fluorescence intensity (a.u.) to 9640 fluorescence intensity (a.u.).

Compared with “AGTTTGCTGCCCACTTCAGTAGGTTACAATACAATTATACCGGAGTCACCTAGTGCAG”, “TTCAGATGTACAATTTTGCTGGATTACTAGTAGTTTTCTTCGGAGTCACCTAGTGCAG” is lower in binding signal: 65300 fluorescence intensity (a.u.) for the first, 17600 fluorescence intensity (a.u.) for the second.

Compared with “CAACAATACAGTTATTGGTAATTACAAGCTACTAGTATACCGGAGTCACCTAGTGCAG”, “CCTTTCCCTCTCCACTCTCCACCATCCTCTGCAGCTGACTCGGAGTCACCTAGTGCAG” is lower in binding signal: 18600 fluorescence intensity (a.u.) for the first, 3330 fluorescence intensity (a.u.) for the second.

Compared with “CTGCGTTACTTCGACATTGCCCGACGTGTTGACTGTGTTGCGGAGTCACCTAGTGCAG”, “GTGTGAGGTTCATGCTGGGCGGTGACGCGACGGCGGAGACCGGAGTCACCTAGTGCAG” is higher in binding signal: 4070 fluorescence intensity (a.u.) for the first, 6730 fluorescence intensity (a.u.) for the second.

First: AAGAAGAAGACGACGACGTGGCGAGCCAAGTAGCAGCAAACGGAGTCACCTAGTGCAG
Second: GTTACGACAAGTGCCACAAACCAGCAGAAGCAAAGGTAGACGGAGTCACCTAGTGCAG
The binding signal of the first is lower: 3620 fluorescence intensity (a.u.) for the first, 47900 fluorescence intensity (a.u.) for the second.

First: CTAGAAGTTACCAAGGTACCAGAGCAGACACCTAAGCAGCCGGAGTCACCTAGTGCAG
Second: AGTATGAAAGACCTGAGGATGACCCGGATTATATTCCTATCGGAGTCACCTAGTGCAG
The binding signal of the first is higher: 3370 fluorescence intensity (a.u.) for the first, 3320 fluorescence intensity (a.u.) for the second.

Compared with “GCAATGCATTTCAAATTCAGGACCCCATAGAGAAATCAACCGGAGTCACCTAGTGCAG”, “AAAATCATACGAACGGAAAAGCAAAAGATAGAAGCCAAAACGGAGTCACCTAGTGCAG” is lower in binding signal: 29200 fluorescence intensity (a.u.) for the first, 16500 fluorescence intensity (a.u.) for the second.

Compared with “AAACAAAGTGGCACAGATAAAATGGAACATAGAAGTGGCACGGAGTCACCTAGTGCAG”, “GACACAAACAAAATCGAGAAGATGGCATACCTACCATACACGGAGTCACCTAGTGCAG” is lower in binding signal: 40700 fluorescence intensity (a.u.) for the first, 22800 fluorescence intensity (a.u.) for the second.

Compared with “GATAACCGTAACTAACCGGCTTGGTCAGCAAGCCAAAGTGCGGAGTCACCTAGTGCAG”, “CTTCCACTGACATGACACCAAGAGACCACTTTCTTTAATTCGGAGTCACCTAGTGCAG” is lower in binding signal: 6310 fluorescence intensity (a.u.) for the first, 3250 fluorescence intensity (a.u.) for the second.

Going from “ATAATGAACAATTTCTTTCCAAGCTACATGTAGACCAGAGCGGAGTCACCTAGTGCAG” to “ATTCTTGCTACCTATAATTGCAACATGACAGAGTGTTAAGCGGAGTCACCTAGTGCAG”, the binding signal falls from 40100 fluorescence intensity (a.u.) to 3480 fluorescence intensity (a.u.).

Going from “CTTGTTTCACCTGTCATACACACGTTACGTCTTAGAGTCCCGGAGTCACCTAGTGCAG” to “GTAGAAGACCGGCGGAAAGTGTGAGGAGGGTGACAAGGGGCGGAGTCACCTAGTGCAG”, the binding signal falls from 5140 fluorescence intensity (a.u.) to 3420 fluorescence intensity (a.u.).

Compared with “TGATTGCAACAGGTGGGCTGGTTTTGCGTCATTTGACCAGCGGAGTCACCTAGTGCAG”, “ATTTTGACTGATGTGACGTTTGCGTGGCTGGTTTGATTAGCGGAGTCACCTAGTGCAG” is lower in binding signal: 51900 fluorescence intensity (a.u.) for the first, 4770 fluorescence intensity (a.u.) for the second.

Going from “TACAGCGTCATTGCAAGAATGGTGACGGGGTTTGAGGTTGCGGAGTCACCTAGTGCAG” to “CTTGTCGCATCTGAACGTGTCGAGTCACACCTGTGTGTTACGGAGTCACCTAGTGCAG”, the binding signal rises from 6110 fluorescence intensity (a.u.) to 8330 fluorescence intensity (a.u.).

First: TTGGCGTGTGTGCAGCATTTGCGGCGGCGGCTGAGAAAGACGGAGTCACCTAGTGCAG
Second: CATTGGTGGCGTAATGTGGTTGTTAGTGATTTGTTGCACCCGGAGTCACCTAGTGCAG
The binding signal of the first is higher: 31100 fluorescence intensity (a.u.) for the first, 3460 fluorescence intensity (a.u.) for the second.

Compared with “TCAATCTGGCGGGGTTTATTTGTGACCCTCGATCGGTCAACGGAGTCACCTAGTGCAG”, “GGAGGTGGGGATGGTGGGAGGTTTTGGTTTGGTAAAATAGCGGAGTCACCTAGTGCAG” is higher in binding signal: 4060 fluorescence intensity (a.u.) for the first, 4910 fluorescence intensity (a.u.) for the second.
